# Laboratory results reported in the supplement of paper PMC6555819.
# System: VDR:RXRa (NR concentration 270 nM, RXRa partner concentration 90 nM)
# Test: PBM binding z-score (relative to random genomic background probes); higher = stronger binding; sequences stand for … in GC…GCGATTGACAGCGTAGAATGAAGG
# Description: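 Protein-binding microarray (Agilent 4x180K custom design, double-stranded 60-nt probes: 5' GC cap, 34-nt variable region, 24-nt constant primer region; full probe sequence given). Purified or IVT nuclear receptor:RXRα heterodimers (3:1 NR:RXRα, mostly 270:90 nM) or homodimers were incubated for 1 h in PBS with 2% milk and no ligand, then detected with Alexa488 antibodies. Fluorescence from o1-orientation probes (~5 replicates averaged) was converted to z-scores against 500 random hg19 background probes. Variable regions are seed direct-repeat (DR0–DR5) sites, all their single-nucleotide variants and half-site ablations.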
row,Sequence,PBM binding z-score
1,ACTCGAAGGACAAAGGTCAGAGCTACGCCAGTGA,2.96
2,AGTCAAAGATCACTAGGTAACGTAAGATTCAGCT,-0.124
3,CCATACGGGTCAAGGTTATAGCACGGGTGGTACG,3.11
4,CTCGAAAGGTCGGTTGAGGTGAGTACACGGATAA,2.84
5,CCTATTAGTTGGCCATAAGGGCAACCGAAGCTCG,0.196
6,CCTTACGGGTCGCGAGGTTATAGCACGACGAGCG,2.88
7,CCGACTGGGGCAGAAATGTTACCATACCATCCGG,-0.557
8,CCGACTGGGGCTTAAGGTTACCATAAGCCAGCCC,-0.156
9,TCATATAGGTAATACAGGTGAACGTCGGCATCTA,1.18
10,TCGAGCAGGTTAGTCGGGGCATTCAGCCAACATA,2.09
11,GCTATTAGTTGAAAGGGCAACCGAATGATTCTCG,0.531
12,ATCGAAAGGTCGTGATGTGAGTATACAGAAAGGC,2.98
13,CCTACTGGGCCATCAGGTCATTGTTATCAACGTT,1.52
14,CGGCCAAGGTCATAGGAGGTCAGTGAAGACAGAT,6.19
15,GTACCAAGGTGTATAGGTCGTTGATGAGTAGGCG,0.168
16,CCAGACAGTTGAAAGGTAACTCAGTCTGGTACGC,0.591
17,TTACCAAGGTGAAGGTCATTGATCCCTCTGTAGA,3.43
18,ATCTCTAGGTAAAGATGGTTCAGTGAATGCAAAT,0.607
19,ACTATTAGTTGAGACGAGGTCAACCGATAGGTTG,4.47
20,CCCACTGGGCCAAAGGTCATTGATTCCAATGCTC,4.73

row,Sequence,PBM binding z-score
1,CAAACTAGGTCACAGAGGTCAAAATCCGTGCGTA,7.91
2,CCTTACGGGTCACTAGGTTATAGCACGACGAGCG,3.38
3,TGAATGAGGGTATAAGATCAGGGAACGTTGCAAA,0.217
4,GCTCGGAGTACAAGGTCAGAGCTTTGTCCGTAGA,1.48
5,TCATATAGGTAATACAGGTGAGAGTCGGCATCTA,0.85
6,CCTACTGGGCTAAGGTCATTGATCAGTCAAAGCA,3.39
7,GCTTGTAGATCAAGTTTAAGAAAGACTAAGCTAA,-0.096
8,ATCTCTAGGTAAGAGTCAGTTCAGTGAAGAACGC,0.748
9,CCTACTGCGCCATCAGGTCATTGATATCAACGTT,2.07
10,CCTTATGGGTCAAGGTTATAGCACGGGTGGTACG,2.45
11,AATACTGGGTCATCGTAGGCCAGAGTACGCACAG,2.49
12,TAGCCTACGTCATGCGGGCCAGTATAGTGTCGGC,-0.879
13,CCTATTAGTTGACCATAAGGACAACCGAAGCTCG,1.07
14,CAAACTAGGTCAAGCGGTCAAAGTCCGCTTCCCG,2.99
15,CTCGAAAGTTCGGTTGAGGTGAGTATACGGATAA,0.728
16,ATATGTAGGTTATCGGCTCATTCAGTTTGCGCAT,0.802
17,AGTCAGAGTTCACTAGGTAACGTAAGATTCAGCT,4.82
18,TAGCCTAGGTCATTGGGCCAGGATAGTACGCATC,1.85
19,ACTTACGGGTAAACGAGGTTATAGCACGCGTATA,4.1
20,CCTAGCAGGGCAGGGTCACTCAAGCATTTCGCTT,2.88
